Reference: PubChem BioAssay AID1159580 (chemical genetic matrix, 2015)
Out of some 5,500 compounds screened, about 2,000 (36%) were called active. Another 18% or so got no clear call; they are omitted. No stated cut-off is given here; in the data, active means normalized growth mostly below about 0.91 (no sharp cut-off); inconclusive means no clear call, values can overlap the other calls; inactive means mostly above about 0.92. The list shows a part of the results.

Assay: chemical genetic growth profiling, strain panel (AID 1159580);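 further: tested at 20 µM; growth read once vehicle control cultures reached saturation at 30 °C; 1 = growth at the plate median or of vehicle wells; lower values mean less growth of the strain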
Conditions: growth OD

Measured: normalized growth

COc1ccc(CCC(=O)c2c(O)cc(O[C@@H]3O[C@H](CO)C(O)[C@H](O)C3O[C@@H]3O[C@@H](C)[C@H](O)[C@@H](O)[C@H]3O)cc2O)cc1O (some centres not stated)
inactive: S. cerevisiae deletion strains, locus YJR075W, strain HOC1, active compounds read low 0.996 | S. cerevisiae deletion strains, locus YKL009W, strain mrt4, active compounds read low 1 | S. cerevisiae deletion strains, locus YKL068W, active compounds read low 0.972 | S. cerevisiae deletion strains, locus YKL085W, strain MDH1 (second series), active compounds read low 0.982 | S. cerevisiae deletion strains, locus YKL085W, strain MDH1, active compounds read low 0.982 | S. cerevisiae deletion strains, locus YKL160W, strain elf1, active compounds read low 1 | S. cerevisiae deletion strains, locus YKL190W, strain CNB1, active compounds read low 0.999 | S. cerevisiae deletion strains, locus YKR001C, strain vps1, active compounds read low 0.989 | S. cerevisiae deletion strains, locus YKR026C, strain gcn3, active compounds read low 1.02 | S. cerevisiae deletion strains, locus YKR091W, strain srl3, active compounds read low 1.01 | S. cerevisiae deletion strains, locus YLL001W, strain dnm1, active compounds read low 1 | S. cerevisiae deletion strains, locus YLL026W, active compounds read low 1.02 | S. cerevisiae deletion strains, locus YLL041C, strain sdh2, active compounds read low 1.02 | S. cerevisiae deletion strains, locus YLR027C, strain aat2, active compounds read low 1 | S. cerevisiae deletion strains, locus YLR039C, strain RIC1, active compounds read low 0.982 | S. cerevisiae deletion strains, locus YLR058C, strain SHM2, active compounds read low 1 | S. cerevisiae deletion strains, locus YLR102C, strain apc9, active compounds read low 0.973 | S. cerevisiae deletion strains, locus YLR113W, strain HOG1, active compounds read low 0.98 | S. cerevisiae deletion strains, locus YLR221C, strain rsa3, active compounds read low 1.04 | S. cerevisiae deletion strains, locus YLR258W, strain gsy2, active compounds read low 1.04 | S. cerevisiae deletion strains, locus YLR262C, strain YPT6 (second series), active compounds read low 1.05 | S. cerevisiae deletion strains, locus YLR262C, strain YPT6, active compounds read low 0.97 | S. cerevisiae deletion strains, locus YLR268W, strain sec22, active compounds read low 0.95 | S. cerevisiae deletion strains, locus YLR320W, strain mms22, active compounds read low 1.06 | S. cerevisiae deletion strains, locus YLR330W, strain CHS5, active compounds read low 0.993 | S. cerevisiae deletion strains, locus YLR342W, strain FKS1 (second series), active compounds read low 1.06 | S. cerevisiae deletion strains, locus YLR342W, strain FKS1, active compounds read low 1.02 | S. cerevisiae deletion strains, locus YLR357W, strain rsc2, active compounds read low 1.01 | S. cerevisiae deletion strains, locus YLR370C, strain arc18, active compounds read low 1.01 | S. cerevisiae deletion strains, locus YLR371W, strain rom2, active compounds read low 0.983 | S. cerevisiae deletion strains, locus YLR384C, strain iki3, active compounds read low 1.04 | S. cerevisiae deletion strains, locus YLR418C, strain cdc73, active compounds read low 0.985 | S. cerevisiae deletion strains, locus YML016C, strain PPZ1, active compounds read low 1.01 | S. cerevisiae deletion strains, locus YML032C, strain rad52, active compounds read low 0.966 | S. cerevisiae deletion strains, locus YML120C, strain ndi1, active compounds read low 1.01 | S. cerevisiae deletion strains, locus YML124C, strain tub3, active compounds read low 0.984 | S. cerevisiae deletion strains, locus YMR058W, strain fet3, active compounds read low 1.03 | S. cerevisiae deletion strains, locus YMR078C, strain ctf18, active compounds read low 0.989 | S. cerevisiae deletion strains, locus YMR125W, strain sto1, active compounds read low 1.01 | S. cerevisiae deletion strains, locus YMR129W, active compounds read low 1.02 | S. cerevisiae deletion strains, locus YMR205C, strain PFK2, active compounds read low 1.02 | S. cerevisiae deletion strains, locus YMR223W, strain ubp8, active compounds read low 1.01 | S. cerevisiae deletion strains, locus YMR231W, strain pep5, active compounds read low 0.995 | S. cerevisiae deletion strains, locus YMR263W, strain SAP30, active compounds read low 0.989 | S. cerevisiae deletion strains, locus YMR307W, strain GAS1, active compounds read low 1.04 | S. cerevisiae deletion strains, locus YNL067W, strain RPL9B, active compounds read low 0.989 | S. cerevisiae deletion strains, locus YNL071W, strain lat1, active compounds read low 1.01 | S. cerevisiae deletion strains, locus YNL128W, strain TEP1, active compounds read low 0.989 | S. cerevisiae deletion strains, locus YNL153C, strain GIM3, active compounds read low 0.988 | S. cerevisiae deletion strains, locus YNL183C, strain NPR1, active compounds read low 0.899 | S. cerevisiae deletion strains, locus YNL209W, strain ssb2, active compounds read low 1.01 | S. cerevisiae deletion strains, locus YNL233W, strain BNI4, active compounds read low 0.994 | S. cerevisiae deletion strains, locus YNL248C, strain rpa49, active compounds read low 1.04 | S. cerevisiae deletion strains, locus YNL250W, strain rad50, active compounds read low 0.979 | S. cerevisiae deletion strains, locus YNL271C, strain bni1, active compounds read low 0.981 | S. cerevisiae deletion strains, locus YNL298W, strain CLA4, active compounds read low 0.984 | S. cerevisiae deletion strains, locus YNL307C, strain MCK1, active compounds read low 0.993 | S. cerevisiae deletion strains, locus YNL322C, strain KRE1 (second series), active compounds read low 1.01 | S. cerevisiae deletion strains, locus YNL322C, strain KRE1, active compounds read low 0.993 | S. cerevisiae deletion strains, locus YNR049C, strain mso1, active compounds read low 1.02 | S. cerevisiae deletion strains, locus YNR052C, strain pop2, active compounds read low 0.993 | S. cerevisiae deletion strains, locus YOL006C, strain TOP1, active compounds read low 0.929 | S. cerevisiae deletion strains, locus YOL012C, strain htz1 1.02 | S. cerevisiae deletion strains, locus YOL147C, strain pex11, active compounds read low 0.989 | S. cerevisiae deletion strains, locus YOR001W, strain rrp6, active compounds read low 1.05 | S. cerevisiae deletion strains, locus YOR061W, strain CKA2, active compounds read low 0.999 | S. cerevisiae deletion strains, locus YOR069W, strain VPS5, active compounds read low 1 | S. cerevisiae deletion strains, locus YOR070C, strain gyp1, active compounds read low 1 | S. cerevisiae deletion strains, locus YOR080W, strain dia2, active compounds read low 1.03 | S. cerevisiae deletion strains, locus YOR083W, strain WHI5, active compounds read low 1 | S. cerevisiae deletion strains, locus YOR106W, strain vam3, active compounds read low 0.992 | S. cerevisiae deletion strains, locus YOR136W, strain idh2, active compounds read low 0.99 | S. cerevisiae deletion strains, locus YOR144C, strain elg1, active compounds read low 0.977 | S. cerevisiae deletion strains, locus YOR184W, strain ser1, active compounds read low 0.985 | S. cerevisiae deletion strains, locus YOR231W, strain MKK1, active compounds read low 0.97 | S. cerevisiae deletion strains, locus YOR265W, strain rbl2, active compounds read low 1.02 | S. cerevisiae deletion strains, locus YOR270C, strain vph1, active compounds read low 1.07 | S. cerevisiae deletion strains, locus YOR290C, strain snf2, active compounds read low 0.965 | S. cerevisiae deletion strains, locus YOR316C, strain cot1, active compounds read low 0.967 | S. cerevisiae deletion strains, locus YPL051W, strain arl3, active compounds read low 1.02 | S. cerevisiae deletion strains, locus YPL055C, strain LGE1, active compounds read low 0.982 | S. cerevisiae deletion strains, locus YPL078C, strain atp4, active compounds read low 0.989 | S. cerevisiae deletion strains, locus YPL106C, strain sse1, active compounds read low 1.02 | S. cerevisiae deletion strains, locus YPL240C, strain hsp82, active compounds read low 1.02 | S. cerevisiae deletion strains, locus YPL241C, strain CIN2, active compounds read low 0.993 | S. cerevisiae deletion strains, locus YPL256C, strain CLN2, active compounds read low 0.962 | S. cerevisiae deletion strains, locus YPR119W, strain clb2, active compounds read low 0.975 | S. cerevisiae deletion strains, locus YPR141C, strain kar3, active compounds read low 0.986 | S. cerevisiae deletion strains, locus YPR163C, strain tif3, active compounds read low 0.985 | S. cerevisiae deletion strains, locus YPR167C, strain met16, active compounds read low 0.97 | S. cerevisiae deletion strains, strain wtn01, active compounds read low 1 | S. cerevisiae strains, strain wild type, active compounds read low 0.995
